Measurements as given in PubChem BioAssay AID977628 (Broad Institute, 2014).
Hit rate of the full screen: of about 1,900 compounds, fewer than 10 were called active. Inconclusive results (about 20%) are left out.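 The calls were made as follows: active = compound lowering the normal-ribosome reporter at least twice as much as the humanized-ribosome reporter, growth loss under a set limit; inconclusive = no clear call, values can overlap the other calls; inactive = the rest.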 Only a sample is shown.

Experiment: growth of wild-type and h24-humanized E. coli strains – h24 mutant RFP vs wild-type GFP, cherry-pick, dose response (AID 977628)
Settings: E. coli WT GFP strain growth, fluorescence, 24 h; series mostly up to 50 µM; activity change, negative = inhibition: at the top concentration

Activity change, negative = inhibition, inactive:
CCn1c(NC(=O)c2nn(C)cc2Br)nc2ccccc21 -2.68
Cc1ccc(C(=O)NCC(=O)OCC(=O)Nc2cccc(S(=O)(=O)N3CCCC3)c2)cc1C -14.5
O=C(NCCc1ccccc1)c1cccc(NC(=O)c2ccccc2)c1 -14
CNC(=O)c1ccsc1NC(=O)c1ccc(S(=O)(=O)N2CCc3ccccc32)cc1 -16.9
O=C(N[C@@H](Cc1ccccc1)C(=O)OCc1ccccc1)c1nc[nH]c1C(=O)NC1CCNCC1 -13.3
COc1ccccc1N1CCN(Cc2ccc(OC)c3ccccc23)CC1 -11.9
Cc1n[nH]c(C)c1S(=O)(=O)N1CCCC(C(=O)Nc2ccc(Br)cc2)C1 (stereo not drawn) -11.2
COc1ccccc1CC(=O)NCCc1c[nH]c2ccccc12 -8.31
CC(=O)Nc1ccc(CNc2nc(NCCN(C)C)nc3cc(-c4ccccc4)sc23)cc1 3.84
CC1CCCC(NC(=O)COC(=O)[C@@H]2CC(O)CN2S(=O)(=O)c2ccc3c(c2)OCCO3)C1C (stereo partly drawn) -10.7
CCc1cc2cc(OC)ccc2nc1SCC(=O)Nc1cc(OC)c(OC)cc1C(=O)O -9.76
Cc1ccc2c(N)c(C(=O)c3ccccc3)sc2n1 -5.41
COc1ccc(C2=NN(C(=O)c3cccnc3)C(c3ccccc3)C2)cc1 (stereo not drawn) -5.27
Cc1ccc(-c2c[n+](CC(=O)Nc3ccccc3)c3n2CCC3)cc1 -6.55
Cc1ccc(OCCCC(=O)NC(C)c2ccccc2)c(C)c1 (stereo not drawn) -8.4
O=C(NCc1ccc2c(c1)OCO2)c1sccc1Br -4.39
Cc1cccc(NC(=O)c2nc(S(=O)(=O)Cc3ccccc3)ncc2Cl)c1 6.25
Cn1cc(CCC(=O)NCc2ccc3c(c2)OCO3)c2ccccc21 -5.07
Cc1ccc(S(=O)(=O)NC(C)C(=O)NCc2ccc(Cl)cc2)cc1 (stereo not drawn) -9.27
CCc1c(N=O)c(-c2ccccc2)n(O)[n+]1[O-] -8.37
COc1ccc2c(c1)c1ncn(Cc3ccccn3)c(=O)c1n2C -10.3
O=C(c1cccc(F)c1)N1CCN(c2ccc([N+](=O)[O-])c3cccnc23)CC1 -8.81
C[C@@H]1CN([C@@H](C)CO)C(=O)c2cc(NS(=O)(=O)c3ccccc3)ccc2O[C@@H]1CN(C)Cc1ccc(C(=O)Nc2ccccc2N)cc1 1.48
